NCOA1 inh = human NCOA1 inhibition; inhibition, % at 3.6 µM; Q15788; HEK293 GAL4-SRC1 luciferase reporter, luminescence; AID 588354; 360,000 tested, 0.12% active;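 active = inhibition above the campaign mean plus 3 SD, with each screening campaign given its own cutoff, cut at about 60% in these data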
COUP-TFII inh = inhibitors of human COUP-TFII (NR2F2) | P24468 | HEK293T NGFI-A luciferase reporter, luminescence | inhibition, % at 8.6 µM | 370,000 tested, 0.7% active | AID 686940;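 active = inhibition above a per-plate cutoff, mean inhibition of test wells between control levels plus 3 SD, cut at about 38% in these data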;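 note: cells cotransfected with COUP-TFII expression vector driving the NGFI-A reporter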
SRC3 inh = inhibits human SRC3 coactivator | HEK293 GAL4-SRC3 luciferase reporter, luminescence | AID 588352 | Q9Y6Q9 | 360,000 tested, 0.17% active | inhibition, % at 3.6 µM;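 active = inhibition above a per-campaign cutoff, the mean of all compounds plus 3 SD, cut at about 60% in these data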;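 note: higher means less SRC3-driven luciferase light from the GAL4 reporter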
NCOA2 inhibitor = inhibits human steroid receptor coactivator 2; Q15596; HEK293 GAL4-SRC2 luciferase reporter, luminescence; inhibition, % at 9 µM; 370,000 tested, 0.17% active;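 active = inhibition above the mean inhibition of all tested compounds plus 3 SD, set per campaign, cut at about 52% in these data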
NR5A2 inv ag = suppresses constitutive activity of human LRH-1. inhibition, % at 3.6 µM. AID 602396. O00482. HEK293T StAR-luciferase reporter, LRH-1 transfected, 24 h. 360,000 tested, 0.13% active;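 active = inhibition above the mean inhibition of all tested compounds plus 3 SD, cut at about 73% in these data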
Gal4-VP16 ctr = VP16 inhibition counter-screen for COUP-TFII | inhibition, % at 8.5 µM | AID 687007 | 2,500 tested, 25% active | HEK293 Gal4-VP16 luciferase reporter, luminescence | shares compounds with COUP-TFII inh; in the data active = inhibition above about 13%
COUP-TFII conf = confirmation of human COUP-TFII (NR2F2) inhibitors; inhibition, % at 8.5 µM; 2,500 tested, 45% active; shares compounds with COUP-TFII inh; AID 687008; HEK293 NGFI-A luciferase reporter, luminescence;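 active = mean inhibition over three repeats above a set limit taken from the earlier primary screen, cut at about 38% in these data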
Hits are given with their value; 0 = inactive; - = no result given. Compounds with a hit are over-represented: about 0.81% of the library has one in this group of screens.

SMILES	NCOA1 inh	COUP-TFII inh	SRC3 inh	NCOA2 inhibitor	NR5A2 inv ag	Gal4-VP16 ctr	COUP-TFII conf
O=C(NCc1ccccc1)[C@H]1CCCN1C(=O)[C@H]1CCCN1C(=O)c1ccc(F)c(C(F)(F)F)c1	-	0	-	0	-	-	-
CSc1ccc(C(=O)C2CCCN(C(=O)CCn3cncn3)C2)cc1 (stereo not drawn)	0	0	0	0	0	-	-
O=C(c1ccc(CNS(=O)(=O)c2ccccc2)cc1)N1CCN(Cc2ccccc2)CC1	0	58.3	0	0	0	0	0
c1ccc(CCNc2ccnc3cc4ccccc4cc23)cc1	0	65	0	0	0	15	59
COc1ccc(-c2nc(NC(C)=O)sc2-c2ccc(OC)cc2)cc1	0	0	0	0	0	-	-
CCOc1ccc(N(CC(=O)NCc2ccccc2C)S(C)(=O)=O)cc1	0	0	0	0	0	-	-
COc1ccc(CN(C)C(=O)/C=C/c2ccc(S(=O)(=O)N3CCCCCC3)cc2)cc1	0	38.4	0	0	0	0	0
COc1ccc(NS(=O)(=O)c2ccc(-c3cnc(C4CC4)o3)cc2)cc1OC	0	56	0	0	0	0	50
Cc1csc(NC(=O)Cc2nn(C)c(=O)c3ccccc23)n1	0	45	0	0	0	0	0
C=CCC1(CC=C)CCCN1C(=O)c1cc(COc2cncc(Cl)c2)on1	0	48	0	0	0	0	0
O=C(Nc1ccc(S(=O)(=O)N2CCCC2)cc1)c1cccs1	0	0	0	0	0	-	-
Cc1cccc(N2CC(C(=O)Nc3ccc(S(=O)(=O)N4CCOCC4)cc3)CC2=O)c1C (stereo not drawn)	0	0	0	0	0	-	-
COc1cc2c(cc1OC)CN(C(=O)CCNS(=O)(=O)c1ccccc1F)CC2	0	0	0	0	0	-	-
Cc1cc(C(C)(C)C)cc(C)c1C[n+]1ccc2ccccc2c1	0	66	0	0	0	27	55
COc1ccc(-n2c(-c3ccc(Cl)cc3)c[n+]3c2CCc2ccccc2-3)cc1	0	51	0	0	0	18	44
Nc1nc(F)nc2c1ncn2[C@@H]1O[C@H](CO)[C@@H](O)[C@H]1O	88	82	92	69	102	55	65
COc1cc(C=c2c3ccccc3n3c2cc(-c2ccccc2)[n+]3C)cc(OC)c1OC	0	38.3	0	0	0	0	0
COc1ccc(NC(=O)Nc2cccc3c2O[C@H](CN(C)C(=O)Nc2ccc4c(c2)OCO4)[C@@H](C)CN([C@H](C)CO)C3=O)cc1	0	0	0	0	0	-	-
c1ccc2c(c1)[nH]c1c(N3CCSCC3)ncnc12	0	0	0	0	0	-	-
CCCCCCCCNc1ncnc2ccccc12	0	-	0	-	0	-	-
CC(C)(C)c1ccc(C(=O)O/N=C(\N)c2ccccc2)cc1	82	86	82	80	0	66	91
Cc1ccc(S(=O)(=O)Nc2ccccc2C(=O)Nc2nc(-c3ccc(F)cc3)cs2)cc1	0	66.4	0	0	0	0	0
Cc1ccc2nc(NC(=O)CCCc3nc4ccccc4s3)sc2c1	0	0	0	0	0	-	-
CCOc1ccc(C(=O)Nc2nc3ccccc3[nH]2)cc1OCC	0	52	0	0	0	0	0
O=C(C(=O)c1cc(Br)ccc1O)c1cc(Br)ccc1O	0	39	0	0	0	0	0
C[n+]1cc2c3c(ccc2c2ccc4cc5c(cc4c21)OCO5)OCO3	-	105.8	-	87.3	-	95.3	106.6
Cc1c(C(=O)NCc2ccc(C(F)(F)F)cc2)sc(=O)n1Cc1ccc(S(=O)(=O)N(C)C)cc1	0	42	0	0	0	0	0
COc1ccc(CC(=O)Nc2cccc(S(=O)(=O)N3CCCC3)c2)cc1OC	0	62.5	0	0	0	0	45.5
COC(=O)CSc1nnc(-c2sc3ccccc3c2Cl)o1	0	0	0	0	0	-	-
COc1ccccc1CCC(=O)Nc1cccc(S(=O)(=O)N2CCCCCC2)c1	0	0	0	0	0	-	-
